Hits are enriched below; roughly 1.5% of the tested compounds scored in any of these assays.
TrxR1 substrate = is turned over as a substrate by rat TrxR1; AID 588456; actives 0.01% (n = 390,000); purified TrxR1 substrate turnover, NADPH consumption readout; Potency, µM (top dose mostly 114 µM), for the others: at the highest dose activity change, negative = substrate turnover; further: potency means the concentration at half of the fitted maximal effect; nearly all actives have a fitted effect of over 50% in size
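Rat TrxR1, dispensed at 90 nM, was prereduced with 400 uM NADPH (final) for 5 min at ~22 deg C, then incubated with compound 15 min before 400 uM selenite. A first-read NADPH fluorescence drop versus no-compound background flagged substrates.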
PI4K2A block = blocks human PI4K2A kinase activity; Q9BTU6; activity change, negative = inhibition, % at 76.9 µM; AID 1346378; purified PI4K2A, ADP-Glo luminescence, 1 h; active compounds read low; actives 0.13% (n = 420,000); in the data active means activity change below about -50%; inconclusive means mostly about -30% to -49%;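 further: -100% = wells without enzyme as full effect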
Target sequence (Q9BTU6 whole entry, looked up): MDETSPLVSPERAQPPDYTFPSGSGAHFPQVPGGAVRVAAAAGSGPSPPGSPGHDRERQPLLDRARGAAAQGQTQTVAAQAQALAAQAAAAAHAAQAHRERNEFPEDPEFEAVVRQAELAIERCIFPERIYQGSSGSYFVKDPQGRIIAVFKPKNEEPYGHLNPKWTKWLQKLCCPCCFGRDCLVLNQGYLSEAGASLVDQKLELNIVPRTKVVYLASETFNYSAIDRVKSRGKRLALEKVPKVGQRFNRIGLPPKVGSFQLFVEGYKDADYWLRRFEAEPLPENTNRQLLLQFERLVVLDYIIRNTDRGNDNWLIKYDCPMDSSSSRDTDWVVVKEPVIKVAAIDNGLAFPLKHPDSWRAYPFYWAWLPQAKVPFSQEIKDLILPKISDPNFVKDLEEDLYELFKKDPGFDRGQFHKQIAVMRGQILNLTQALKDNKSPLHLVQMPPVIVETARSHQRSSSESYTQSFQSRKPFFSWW
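ADP-Glo luminescence measured ADP generated by PI4K2A enzyme (4 ug/mL before mixing) with 1.2 mM PI substrate (pre-mix) and 300 microM ATP (pre-mix). Tris pH7.5 buffer with MgCl2, Triton X-100; 1 h reaction at ambient temperature.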
rTrxR1 inhibitor = inhibitors of rat thioredoxin reductase 1. actives 1% (n = 390,000). AID 588453. Potency, µM (highest dose often 114 µM), without a hit: at the top dose activity change, negative = inhibition, usual class: inhibitors. recombinant rTrxR1, NADPH fluorescence consumption, selenite substrate. O89049; further: potency means the concentration at half of the fitted maximal effect; nearly all actives have a fitted effect of over 65% in size
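Rat TrxR1 (90 nM in the dispensed reagent) was pre-reduced with 400 uM NADPH for 5 min at room temperature, then incubated with compound for 15 min. After 400 uM selenite was added, NADPH fluorescence (Ex 340/Em 450 nm) was followed for 8 min.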
GALK inhibitor = galactokinase (human) inhibition. P51570. Purified GALK, Kinase-Glo residual ATP luminescence. Potency, µM (highest dose often 57.5 µM), inactives show at the highest dose activity change, negative = inhibition, most hits filed as inhibitors. actives 0.007% (n = 270,000). AID 1868; further: potency means the concentration at half of the fitted maximal effect
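Quantitative HTS: GALK 5 nM, ATP 35 uM, galactose 100 uM, 1 h room temperature, then luciferase-based ATP detection.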
Giardia killer = kills Giardia lamblia. actives 0.15% (n = 340,000). activity change, % at 7.66 µM, hits read low. Giardia lamblia trophozoite viability; in the data active means activity change below about -80%; inconclusive means between about -30% and that limit;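 further: parasites exposed to compound for two days anaerobically before the ATP read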
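Trophozoites 100 cells/well + cpd; 48 hrs, 37 deg C, anaerobic. ATPLite 1-Step added, 15-30 min RT, luminescence read (ATP-based viability).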
FBPA coupling cs = coupling enzyme interference in Giardia aldolase counter-screen; coupling enzyme system counterscreen, AmpLite Red fluorescence; activity change, negative = inhibition, % at 58.2 µM, hits read low; actives 0.67% (n = 290,000); AID 2472; in the data active means activity change below about -30%
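Counterscreen lacking aldolase: glyceraldehyde-3-phosphate coupling-enzyme reagent preincubated 10 min at RT with compound (at 57.5 uM final), then substrate/coupling system with AmpLite Red added; fluorescence read at 525/598 nm after 20 min RT.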
Numbers without * were called inactive; ? = inconclusive; nt = no result given; [ ] = dose if it differs, or a comment. Unless noted, the call rests on the fitted dose curve; in most records, active means well fitted curve in the direction sought with a large enough effect; inconclusive means small, poorly fitted or top-dose-only effect, or another doubt; inactive means no such curve, though single readings can be large; an effect the other way counts as inactive or inconclusive. Unless noted, on the % scale 0 is the no-effect control and ±100 the full control effect.

SMILES	TrxR1 substrate	PI4K2A block	rTrxR1 inhibitor	GALK inhibitor	Giardia killer	FBPA coupling cs
O=C(Oc1ccc(N(C(=O)c2ccncc2)S(=O)(=O)c2cccs2)cc1)c1ccncc1	3%	-1	40µM*	0%	-15	0
COC(=O)c1scc(-c2ccc(C)cc2)c1S(=O)(=O)N1CCN(c2cccc(OC)c2)CC1	2%[57.1 µM]	4	30%[57.1 µM]	nt	nt	nt
CN1CCc2nc(SCC(=O)Nc3ccc(OC(F)(F)F)cc3)c(C#N)c(-c3cccs3)c2C1	3%	-6	10µM*	1%	-1	-51*
O=c1oc2ccccc2c(N2CCCCC2)c1CN1CCCCC1	0%	-3	25µM*	-2%	-13	1
CC1CCN(c2ccc(-c3cccc(NC(=O)C(F)(F)F)c3)nn2)CC1	-3%	1	15%	3%	-84*	0
O=C(CCS(=O)(=O)c1ccccc1)N(CCCN1CCOCC1)c1nc2ccc(F)cc2s1	8%	2	7.1µM*	nt	-1	nt
CCN(C(=O)CN1CCCCCC1)c1c(N)n(Cc2ccccc2)c(=O)[nH]c1=O	2%[11.4 µM]	2	-20%[11.4 µM]	nt	-7	nt
O=C(COC(=O)c1ccc(-c2ccc([N+](=O)[O-])cc2)o1)NC(=O)NC1CCCCC1	-13%	2	-20%	0%	5	-1
O=C1C=CC(=O)N1c1ccc(O)cc1	2%	0	1.3µM*	0%	19	4
Cn1c(=O)c(C(=O)CCl)c(N)n(CC2CC2)c1=O	-6%[57.1 µM]	-6	14µM*	nt	-6	2
NC(Cc1ccc(O)c(O)c1)C(=O)O (centres undefined)	nt	nt	nt	nt	nt	-30*
COc1ccc(C2CC(c3cccs3)=NN2C(=O)CCl)cc1OC (centres undefined)	0%	6	7.9µM*	-6%	-4	-1
Cc1ccc(C(=O)CCS(=O)(=O)c2ccc(Cl)cc2)cc1	-1%	22	0.56µM*	-9%	-5	0
COc1ccc2[nH]c(=O)c(CNc3ccccc3)cc2c1	26%[57.1 µM]	-1	?	3%	17	-35*
Cc1ccc(S(=O)(=O)N/N=C/c2ccc(O)c(O)c2)cc1[N+](=O)[O-]	2%	4	11µM*	-1%	9	-7
Cc1cc(C)c2c(c1)c(C)cc1nnc(SCC(=O)c3ccccc3)n12	1%	-1	14%	nt	nt	nt
CCN(CC)S(=O)(=O)c1ccc(C(=O)/C=C/c2ccc(-c3ccc([N+](=O)[O-])cc3)o2)cc1	-2%	1	-20%	1%	-4	-1
COC(=O)CN(C)C1CC(=O)N(c2ccc(Cl)cc2)C1=O (centres undefined)	-1%	3	35µM*	-2%	1	2
CC(=O)OCCNc1cc(Sc2nc3ccccc3[nH]2)c2nonc2c1[N+](=O)[O-]	-15%	-13	-92%[11.4 µM]	0%	-9	1
Cc1[nH]c2ccc3c(ncn3CCC#N)c2c1C	7%	1	-2%	0%	-25	-36*
CCn1c(C)nc2cc(-c3nc4n(n3)Cc3ccccc3-4)ccc21	37%	-69*	2%	10%	-105*	-15
CC[C@]12c3[nH]c4cc(CCC(=O)N(C)C)ccc4c3CCN1C(=O)[C@@H](CC(=O)NCCC1=CCCCC1)C[C@@H]2C(=O)N1CCN(C(=O)c2ccco2)CC1	0%	0	-6%	nt	1	nt
O=C(c1ccc([N+](=O)[O-])o1)N1CCc2ccccc2C1	11%	8	?	-2%	-86*	1
S=C(Nc1ccc(Cl)c(Cl)c1)NC1CCCCC1	-10%	6	1%	-3%	22	-3
COc1cc(/C=N/NC(=O)CSc2cc(C)c(Br)cc2C)ccc1O	-2%	4	-9%	1%	-2	0
SMILES	TrxR1 substrate	PI4K2A block	rTrxR1 inhibitor	GALK inhibitor	Giardia killer	FBPA coupling cs
COc1ccc(-c2nc(S(=O)(=O)c3ccccc3)c(N3CCC(C)CC3)o2)cc1	-2%	0	10%	nt	nt	nt
Cc1ccc(/C=C/c2nc3ccccc3n2S(=O)(=O)c2cccc(Cl)c2)cc1	12%[57.1 µM]	-63*	11%[57.1 µM]	nt	nt	nt
COc1cccc(-c2cc(C(=O)N3CCN(C(=O)c4ccco4)CC3)on2)c1	5%	1	79µM*	-4%	-14	nt
Cc1ccc(NC(=O)CS(=O)CC(=O)NC(C)CCc2ccco2)cc1Cl (centres undefined)	6%	-2	18%	3%	10	0
Cc1cc2c(cc3c(SCc4ccccc4Cl)nnc(C)n32)o1	-1%	-1	18%	nt	nt	nt
O=C(NNC(=O)c1ccc([N+](=O)[O-])o1)c1ccccc1	-12%[57.1 µM]	-11	?	1%	-98*	-9
COC1=C2C[C@H](C)C[C@H](OC)[C@@H](O)[C@@H](C)C=C(C)[C@H](OC(N)=O)[C@@H](OC)C=CC=C(C)C(=O)NC(=CC1=O)C2=O	-1%	nt	50µM*	nt	6	nt
N#C/C(=C\c1cccc(O)c1)C(=O)N1CCCCC1	1%	-2	?	-2%	-12	2
O=C(NCC(c1ccco1)S(=O)(=O)c1ccc(Cl)cc1)c1ccccc1F (centres undefined)	4%[57.1 µM]	-2	14µM*	nt	nt	nt
O=C(/C=C/c1ccco1)Nc1ccc2c(c1)OCO2	-13%	-2	71µM*	6%	-12	-7
CCOC(=O)c1c(NC(N)=O)sc(C)c1C	7%	1	12%	0%	-6	-5
O=C(O)c1ccc(NC2=C/C(=N/S(=O)(=O)c3cccs3)c3ccccc3C2=O)cc1	nt	-52*	nt	nt	nt	nt
O=C(N/N=C/c1ccccc1C(=O)O)c1cccc(S(=O)(=O)Nc2cc(Cl)ccc2Cl)c1	-3%	-3	20%[0.0914 µM]	4%	-25	17
CCCCCCCCCCCCCCNCCO	nt	-1	nt	nt	nt	nt
COC(=O)c1ccc(Cn2ccc3ccc(-c4ccc5ccn(C(=O)c6ccccc6OC)c5c4)cc32)cc1	nt	-4	nt	nt	nt	nt
O=c1c2[nH]c3ccccc3c2nc(SCc2cccc(F)c2)n1-c1ccccc1	-1%[57.1 µM]	-4	24%[57.1 µM]	nt	nt	nt
CCc1cccc2sc(N(CCCN3CCOCC3)C(=O)CS(=O)(=O)c3ccccc3)nc12	-9%	-2	-6%	nt	9	nt
CN1C2CCC1/C(=C\c1ccc(F)cc1)C(=O)/C2=C/c1ccc(F)cc1	-11%	-2	-17%	0%	0	-1
CC(C)Oc1ccc(CNC(=O)C2CCN(C(=O)N3CCOc4ccc(Cl)cc43)CC2)cc1	2%	-1	10%	nt	nt	nt
Cc1ccc(NC(=O)/C=C/c2ccc(C)o2)c(C)c1	-10%	-1	20µM*	nt	nt	nt
Cc1ncc([N+](=O)[O-])n1CCOC(=O)NC(Nc1ccc(F)cc1)C(Cl)(Cl)Cl (centres undefined)	3%	1	8%	-2%	?	-1

Screening results from PubChem.
